Our source for the percent growth values is the supplement of paper PMC5940239.

SMILES strings stand for the structures. Values without a mark were called inactive.

In this test the test system is Madurella mycetomatis MM55. Description: percent growth relative to solvent control; higher = less inhibition, active = 20 or less. Particulars: 100 µM; 7 days.
As to `CCc1ccc([C@@H]2C[C@H](C(F)(F)F)n3ncc(C(=O)NCc4ccc(OC)cc4)c3N2)cc1`, the percent growth was 60.8%. As to `CS(=O)(=O)c1cccc(-c2cnc3[nH]cc(-c4ccc(CCC(=O)O)cc4)c3c2)c1`, the percent growth is 95.9%. Turning to `Nc1ncc(-c2ccc(C(F)(F)F)nc2)cc1-c1ccc(C(F)(F)F)nc1`, the percent growth is 94.5%.

Consider `OCCc1ccc(Nc2nccc(-c3nnc4ccccn34)n2)cc1`, for which the percent growth is 88.7%.

As to `CCN(CC)C(=O)N1CCN(C)CC1`, the percent growth is 89.3%. In the case of `CCOc1ccc(-c2nc(NC(=O)CS(=O)(=O)c3ccccc3)sc2C)cc1` it was 51.4%; in that of `c1ccc(Oc2ccc(-c3cncc(-c4ccc5[nH]ccc5c4)n3)cc2)cc1`, 92.6%. As to `COC(=O)c1ccc(F)cc1NS(=O)(=O)c1cccc(-c2cnn(Cc3ccccc3)c2)c1`, the percent growth was 118%. `CC(C)(C)OC(=O)N1CCN(c2nccc(-c3ccc(-c4ccc(Cl)cc4)s3)n2)CC1`: the percent growth is 103%. In the case of `COc1ccc(-c2nc(-c3cccc(NC(=O)Cc4ccc(F)cc4)c3)no2)cc1OC`, the percent growth is 95%.

In the case of `NC(=O)c1cc(Br)ccc1OCCOc1ccccc1`, the percent growth was 92.8%. Consider `CC[C@@H]([C@H](C)O)n1ncn(-c2ccc(N3CCN(c4ccc(OC[C@@H]5CO[C@@](Cn6cncn6)(c6ccc(F)cc6F)C5)cc4)CC3)cc2)c1=O`, for which the percent growth was 0.417% (active). To `CN1CCN(c2nccc3nc(-c4ccc(F)c(F)c4)[nH]c23)CC1` belongs 52.1%; to `Nc1ccc(C(=O)Nc2ccc(-c3nc4ccccc4o3)cc2)cc1`, 100%.
